Bioassay records as filed in PubChem.
MCF10A rereplic: induces DNA re-replication in MCF 10a normal breast cells | MCF 10A DNA re-replication, Hoechst nuclear intensity, 48 h | Potency, µM (top dose mostly 46.1 µM), for inactives: top-dose activity, positive = re-replication, most hits filed as activators | actives 2.9% (n = 350,000); further: % of control where 0% means no effect; nearly all actives have a fitted effect of over 50% in size
KB-V1 MDR tox: kills drug-selected multidrug resistant KB-V1 cells | KB-V1 MDR cells viability, CellTiter-Glo, 72 h | actives 3.4% (n = 400,000) | AID 1347076 | Potency, µM (highest dose often 46.1 µM), usual class: cytotoxic; further: on the % scale 0 is the no-effect control and ±100 the full control effect; nearly all actives have a fitted effect of over 60% in size
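Readout: CellTiter-Glo luminescence, 10 min after addition. Cells: KB-V1 MDR subline, 72 h at 37 degrees C with compound. Analysis: corrected, normalized data fitted to concentration-effect curves.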
KB-3-1 tox: kills parental KB-3-1 adenocarcinoma cells; Potency, µM (series often up to 46.1 µM), usual class: cytotoxic; actives 1.4% (n = 400,000); AID 1347075; KB-3-1 viability, CellTiter-Glo ATP luminescence, 72 h; further: on the % scale 0 is the no-effect control and ±100 the full control effect; nearly all actives have a fitted effect of over 60% in size
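Cytotoxicity in the drug-sensitive parental line KB-3-1 was scored as loss of CellTiter-Glo luminescence following 72 h incubation with compound. Values come from curve fitting of normalized concentration-response data.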
SW480 rereplic: induces DNA re-replication in SW480 colon adenocarcinoma cells; SW480 DNA re-replication, Hoechst DNA content imaging, 48 h; Potency, µM (doses to about 46.1 µM), for inactives: top-dose re-replication activation, hits mostly activators; actives 1.8% (n = 340,000); further: % of control where 0% means no effect; nearly all actives have a fitted effect of over 55% in size
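Image-based DNA-content assay: after two days of treatment, nuclei were labelled with the DNA dye Hoechst and imaged, and hits were compounds raising the count of nuclei showing high fluorescence intensity.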
ELG1 repair inh: ELG1-dependent DNA repair inhibition. HEK293T ELG1-luciferase reporter, luminescence, 16 h; DNA damage induced by 5-fluorouridine. Potency, µM (titrated, usually from 46.1 µM), without a hit: at the top dose activity change, negative = inhibition, most hits filed as inhibitors. actives 2.3% (n = 330,000). AID 504467; further: on the % scale 0 is the no-effect control and ±100 the full control effect; nearly all actives have a fitted effect of over 55% in size
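In this reporter screen, reduction of luminescence relative to DMSO vehicle indicated activity. Compounds and 5-fluorouridine were added together to 2,000 cells per well, incubated for 16 hr at 37 °C, then developed with ONE-Glo.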
The depositor's hits bear a star; i = inactive; ? = inconclusive; / = no result given; [ ] = another dose, or the depositor's remark. Compounds with a hit are over-represented: about 8.1% of the library has one in this group of screens. The call rests on the fitted dose curve; in most records, active means well fitted curve in the direction sought with a large enough effect; inconclusive means small, poorly fitted or top-dose-only effect, or another doubt; inactive means no such curve, though single readings can be large; an effect the other way counts as inactive or inconclusive. Potency means the concentration at half of the fitted maximal effect.

SMILES | MCF10A rereplic | KB-V1 MDR tox | KB-3-1 tox | SW480 rereplic | ELG1 repair inh
COc1cc(Cl)c(C)cc1NC(=O)c1cnc2c(-c3cccc(C)c3)c(C)nn2c1C | / | i | i | / | /
O=C(CNc1ccccc1F)Nc1cc(S(=O)(=O)N2CCCCC2)ccc1Cl | -4% | i | i | -28% | -22%
O=C1N/C(=N\N=C\c2cccs2)SC1Cc1cccc(Cl)c1 (stereo not drawn) | 2.9µM* | ? | ? | ? | -8%
COc1ccc(S(=O)(=O)Nc2ccc3c(c2)C(=O)N([C@H](C)CO)C[C@H](C)[C@@H](CN(C)S(=O)(=O)c2ccc(OC)cc2)O3)cc1 | 3% | i | i | 13%[9.22 µM] | /
O=C(COC(=O)c1ccccc1OCc1ccc(Cl)cc1)NCC1CCCO1 (stereo not drawn) | ? | ? | i | 3% | ?
CCn1cc(C(=O)N[C@@H](CC(C)C)C(=O)NCCCn2ccnc2)c(=O)c2cc3c(cc21)OCO3 | 1% | i | i | 13µM* | 16%
CCOc1ccccc1-c1cc(C(=O)N/N=C/c2ccc3c(c2)OCO3)c2ccccc2n1 | 15% | i | ? | 5% | ?
COC(=O)c1cccc(S(=O)(=O)N2CCC(NC(=O)NC34CC5CC(CC(C5)C3)C4)CC2)c1 | -4% | 12µM* | i | 6% | ?
CCOC(=O)c1cccc(-n2c(-c3ccc(OC)cc3)nc3nc4ccccc4nc32)c1 | / | / | / | / | 10µM*
O=C(CSc1oc(-c2cccs2)nc1S(=O)(=O)c1ccccc1)NC1CCCCC1 | 24% | 3.7µM* | i | 16% | ?
CCC1(c2ccc(F)cc2)NC(=O)N(CC(=O)NC2CCCC(C)C2C)C1=O (stereo not drawn) | -2% | 16µM* | i | 0% | 8%
Cc1ccc(-n2ncc(C#N)c2/N=C/N2CCN(C)CC2)cc1 | -3% | i | i | -5%[9.22 µM] | 2%
Cc1ccc(NC(=O)C(Cc2ccccc2)NS(=O)(=O)c2ccc3c(c2)oc(=O)n3C)cc1F (stereo not drawn) | / | i | i | / | /
CC(C)Oc1ccc(S(=O)(=O)N2CCOCC2)cc1NC(=O)C1=NN(c2ccccc2)C(=O)CC1 | ? | ? | i | 11% | 10µM*
COc1ccccc1NS(=O)(=O)c1ccc(Cl)c(NC(=O)c2sc3cc(Cl)ccc3c2Cl)c1 | 0% | i | i | -2% | -8%
C#C[C@]1(O)CC[C@H]2[C@@H]3CCc4cc(O)ccc4[C@H]3CC[C@@]21C | 18µM* | 16µM* | ? | ? | -14%
CCCCOC(=O)CCc1nc2ccccc2[nH]c1=O | 6% | i | i | 4% | 29µM*
COc1cc(/C=N/NC(=O)c2ccncc2)cc(OC)c1OC | ? | i | i | 0% | ?
COc1cc(COc2ccc(-c3nnco3)cc2)ccc1OC(F)F | -2% | i | i | -37% | 5%
COCCCN1C(=O)C(CC(=O)NCCc2ccccn2)CC(C(=O)N(C(C)C)C(C)C)=C1C (stereo not drawn) | / | i | i | / | /
COc1ccc(C(=O)N/N=C/c2ccc(OC)c(CN3CCN(c4ccc(F)cc4)CC3)c2)cc1 | -1% | ? | ? | 0% | 21µM*
COC(=O)c1ccc(C(=O)OC)c(NC(=O)COC(=O)c2ccc(OC)c(OC)c2OC)c1 | 31% | i | i | 5% | 5.8µM*
Cc1ccc(OCc2ccc(C(=O)NN)o2)c([N+](=O)[O-])c1 | -3% | i | i | ? | -8%
CCn1c(SCC(=O)N2CCCc3ccccc32)nc2ccccc2c1=O | 23µM* | 10µM* | i | 2% | ?
CCc1ccc2[nH]cc(S(=O)(=O)c3ccc(C)c(C)c3)c(=O)c2c1 | 27% | i | i | -10% | ?
Cc1ccc2oc(C(=O)Nc3nnc(CC(C)C)s3)cc(=O)c2c1 | / | i | i | / | /
Cc1ccc(S(=O)(=O)C2(C(=O)NC3CCCC3)CC2)cc1 | 9% | i | i | -13% | 8%
O=C(NC(=S)NCc1ccco1)c1ccc(Br)cc1 | 7% | i | i | -3% | 9%
CCOc1ccc2ccccc2c1C(=O)N1CCN(c2ccccc2)CC1 | 13µM* | 4.1µM* | 23µM* | ? | -28%
O=C(O)c1cc(N/N=C/c2cccnc2)ccc1Cl | -2% | i | i | 1% | ?
